In the supplement of paper PMC4840960:
Where a name gives a salt, the structure may show the parent alone.

System: E18 rat cortical neuron-glia co-culture
Test: fiber score / MBP score (myelination specific beyond OL differentiation) (ratio); higher = more myelination-specific MBP alignment
Conditions: 1 µM; treatment time: 8 days (DIV5-DIV13)
Summary of the method: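 Fiber score divided by MBP score is the read-out; fiber score is continuous MBP fiber length per Olig2+ nucleus, and MBP score is thresholded MBP area × intensity per Olig2+ nucleus. Primary E18 rat cortical co-cultures were dissociated with papain and seeded at 20,000 cells/well on poly-d-lysine/laminin 96-well plates. Library compounds at 1 or 5 µM were given in myelination medium from DIV5 to DIV13, after which cells were fixed in 4 % paraformaldehyde, immunostained for MBP and Olig2 with DAPI, and imaged in four 10X fields per well in duplicate wells.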

| SMILES | fiber score / MBP score |
| --- | --- |
| CN1CCN(C2=Nc3cc(Cl)ccc3Nc3ccccc32)CC1 [Clozapine] | 0.395 |
| COC(=O)C1=C(C)NC(C)=C(C(=O)OCC(C)C)C1c1ccccc1[N+](=O)[O-] (stereo not drawn) [Nisoldipine] | 0.773 |
| CC(C)(C)NC(=O)[C@@H]1C[C@@H]2CCCC[C@@H]2CN1C[C@@H](O)[C@H](Cc1ccccc1)NC(=O)[C@H](CC(N)=O)NC(=O)c1ccc2ccccc2n1 [Saquinavir] | 0.889 |
| c1ccc(CC2=NCCN2)cc1 [Tolazoline] | 0.396 |
| CC=CC(=O)N(CC)c1ccccc1C [Crotamiton] | 0.609 |
| OCCN1CCN(CCCN2c3ccccc3Sc3ccc(Cl)cc32)CC1 [Perphenazine] | 0.338 |
| CC(C)(O)c1ccccc1CC[C@@H](SCC1(CC(=O)O)CC1)c1cccc(/C=C/c2ccc3ccc(Cl)cc3n2)c1 [Montelukast] | 0.64 |
| CNCCC(Oc1ccc(C(F)(F)F)cc1)c1ccccc1 (stereo not drawn) [Fluoxetine hydrochloride] | 0.807 |
| Oc1c(Cl)cc(Cl)c2cccnc12 [Chloroxine] | 2.26 |
| O=c1c(O[C@@H]2O[C@H](CO)[C@H](O)[C@H](O)[C@H]2O)c(-c2ccc(O)c(O)c2)oc2cc(O)cc(O)c12 [Hyperoside] | 0.853 |
| CN(C)CCOc1ccc(/C(=C(/CCCl)c2ccccc2)c2ccccc2)cc1 [Toremifene] | 0.889 |
| C=C(CC)C(=O)c1ccc(OCC(=O)O)c(Cl)c1Cl [Ethacrynic Acid] | 2.03 |
| C=CCc1ccc(O)c(-c2ccc(O)c(CC=C)c2)c1 [Honokiol] | 0.744 |
